From paper PMC4552634, “A New Set of Chemical Starting Points with Plasmodium falciparum Transmission-Blocking Potential for Antimalarial Drug Discovery” (PLoS ONE, 2015)
The campaign covered roughly 13,000 compounds. About 3,200 (25%) showed an effect of 50% or more. This is one part of the list.

system: P. falciparum stage V gametocytes; set-up: BacTiter-Glo ATP luminescence viability of purified stage V gametocytes in 384-well plates, per cent inhibition versus DMSO; conditions: 48 h, 5 µM; inhibitor

Row | SMILES | % Inhibition
1 | CC(=O)NCCCCC1NC2(C(=O)N(Cc3ccc(C(C)(C)C)cc3)c3ccccc32)C2C(=O)N(C3CCCCC3)C(=O)C12 (stereo not drawn) [TCMDC-139771] | 5.053%
2 | N#Cc1cccc(NC(=O)Nc2ccc3c(c2)CN(Cc2c[nH]c4ncccc24)C3)c1 [TCMDC-141757] | 5.913%
3 | CN(C)CC(=O)NCC(NCCCNc1cc(=O)c2ccccc2[nH]1)c1cc(Br)cc(Br)c1 (centres unmarked) [TCMDC-140314] | -36.64%
4 | CN(C)CCOc1cc(NC(=O)/C=C/c2cccc3ccccc23)ccc1I [TCMDC-139119] | 42.15%
5 | O=C(C=Cc1ccc(Cl)c(Cl)c1)NCCCCCN1CCCC(CCCNC(=O)c2sc3ccccc3c2Cl)C1 (centres unmarked) [TCMDC-139579] | 100.9%
6 | CCn1c(-c2nonc2N)nc2cnc(Oc3cccc(NC(=O)c4ccc(OCCCN5CCCCC5)cc4)c3)cc21 [TCMDC-135764] | -4.348%
7 | Cc1cc(Nc2ccc3ccccc3c2)n2ncnc2n1 [TCMDC-125840] | 18.77%
8 | CCNc1cc(C(=O)N[C@@H](Cc2ccccc2)[C@H](O)CNC(C)(C)CCCC(C)C)cc(N2CCCC2=O)c1 [TCMDC-138889] | 7.674%
9 | Cc1cc(NC(=O)NCCN2CCC(NS(=O)(=O)c3cccc(Br)c3)C2)c2ccccc2n1 (stereo not drawn) [TCMDC-136138] | 15.89%
10 | O[C@@H](c1cc(C(F)(F)F)nc2c(C(F)(F)F)cccc12)[C@H]1CCCCN1 [TCMDC-124288] | 25.8%
11 | Cn1nc(-c2cccc(CN[C@@H]3CCc4ccc(O)cc43)c2)c2cnc(NCCCN3CCCC3)nc21 [TCMDC-135035] | 59.7%
12 | Cc1noc(C)c1-c1cccc(CNCc2cccc(-c3ccc(-c4nc5cccc(C)c5[nH]4)s3)c2)c1.O=C(O)C(F)(F)F [TCMDC-133059] | -9.203%
13 | Cc1ccc(CNC(=O)[C@H](Cc2ccccc2)Nc2cc(C)nc(NCc3ccccc3C)n2)cc1 [TCMDC-134905] | 48.7%
14 | O=C(Nc1cc(Cl)ccc1O)c1cc(-c2ccccc2O)no1 [TCMDC-125274] | -14.42%
15 | Cc1cccc2[nH]c(-c3ccc(-c4cccc(NC(=O)CCc5cnc[nH]5)c4)cc3)nc12 [TCMDC-132153] | 72.28%
16 | CS(=O)(=O)c1ccc(-c2cncc(Cl)n2)cc1 [TCMDC-135191] | 20.05%
17 | OCC1CCN(Cc2cccc(-c3cccc(-c4nc5ccc(C(F)(F)F)cc5[nH]4)c3)c2)CC1 [TCMDC-133129] | 41.06%
18 | CC(C)c1ccc(OCC(O)CN(CCN2CCOCC2)C(=O)Nc2ccc(Br)cc2)cc1 (stereo not drawn) [TCMDC-141492] | -0.3608%
19 | CCOC(=O)c1ccc(CC(C)NCC(O)c2cccc(C(F)(F)F)c2)cc1 (stereo not drawn) [TCMDC-131491] | 8.983%
20 | CC(C)CC(=O)NC1CCN(Cc2c(-c3cccs3)nc3ccccc3c2C(=O)N[C@@H](C)C2CCCCC2)CC1 [TCMDC-141791] | -23.57%
21 | Cc1cccc2nc(-c3ccc(-c4ccc(CN5CCC(CCN6CCCCC6)CC5)cc4)cc3)[nH]c12 [TCMDC-133929] | 114%
22 | O=C(Nc1cccc(CN2CCCN(Cc3ncc[nH]3)CC2)c1)c1ccc2ccccc2c1 [TCMDC-141856] | 45.36%
23 | c1ccc2[nH]c(-c3ccc(-c4ccc(CN5CCCCC5)cc4)cc3)nc2c1 [TCMDC-133906] | 32.64%

Row | SMILES | % Inhibition
24 | COc1cc(F)c2ncc(Cl)c(CCN3CCC(NCc4cc5c(cn4)OCCO5)CC3)c2c1 [TCMDC-134284] | 7.425%
25 | Cc1ccccc1CN1CCCN(Cc2ccc(C(=O)Nc3ccc(C(C)(C)C)cc3)cc2)CC1 [TCMDC-136429] | -4.144%
26 | CN1CCC(C(=O)Nc2ccc(-c3ccc(-c4nc5ccccc5[nH]4)s3)cc2)CC1 [TCMDC-132179] | 54.96%
27 | NC(N)=Nc1ccc(CCc2ccc(N=C(N)N)cc2)cc1 [TCMDC-137701] | -9.941%
28 | O=c1cc(NCCCNC(c2ccccc2)c2ccc(Cl)c(Cl)c2)[nH]c2ccccc12 (centres unmarked) [TCMDC-139318] | 54.86%
29 | O=C1NC(C(=O)Nc2ccccc2)C(c2ccccc2)S1 (centres unmarked) [TCMDC-131740] | 2.02%
30 | CN(C)C=Nc1ccc(OCCCCCCOc2ccc(N=CN(C)C)cc2)cc1 [TCMDC-137575] | -11.04%
31 | CC(=O)Nc1ccc(CN(Cc2ccc(F)cc2)Cc2ccc3c(c2)OCO3)cc1 [TCMDC-140255] | 12.12%
32 | CC(=O)N1N=C(c2ccccc2)Sc2c1nc(-c1ccc(Cl)cc1)n2C(C)=O [TCMDC-125193] | 43.76%
33 | Cc1cccc(-c2nn(-c3ccccc3)c3[nH]c(=O)c(CN4CCSCC4)cc23)c1 [TCMDC-124897] | 84.44%
34 | O=C(NCc1cccc(F)c1)Nc1ccc(-c2ccc(-c3nc4ccc(C(F)(F)F)cc4[nH]3)cc2)cc1 [TCMDC-133287] | -9.31%
35 | COC(=O)c1ccc2nc(-c3cc(OC)c(O)c(C(=O)NC4CCN(Cc5ccccc5)CC4)c3)[nH]c2c1 [TCMDC-140427] | 6.107%
36 | CS(=O)(=O)N1CC2(CCN(CCC(NC(=O)NCc3ccc(Cl)c(Cl)c3)c3ccc(Cl)c(Cl)c3)CC2)c2ccccc21 (centres unmarked) [TCMDC-141769] | -4.824%
37 | Cc1cccc2[nH]c(-c3ccc(-c4ccc(CNCCN5CCNCC5)cc4)s3)nc12 [TCMDC-132870] | 77.87%
38 | Nc1nc(N)c2c(Cl)c(N3CCOCC3)ccc2n1 [TCMDC-137868] | -6.497%
39 | COCCN1CCC(CNCC(C)(C)c2nc(-c3ccc(Cl)c(O)c3)c(-c3ccncc3)[nH]2)CC1 [TCMDC-140898] | -79.12%
40 | COc1ccc(CCNCC(O)COc2nccc3c(S(=O)(=O)N4CCCNCC4)cccc23)cc1OC (centres unmarked) [TCMDC-132101] | 25.52%
41 | COc1cc(C(=O)NC2CC(C)(C)N(C)C(C)(C)C2)ccc1-c1nc2cc(Cl)c(Cl)cc2[nH]1 [TCMDC-139618] | 89.66%
42 | O=C(NC1CCN(Cc2ccccc2)CC1)c1cccc(Nc2nc(-c3ccccc3)cs2)c1 [TCMDC-136774] | 0.9462%
43 | N#Cc1ccc(CN2CCC(Oc3ccc(NC(=O)c4ccsc4)cc3Cl)C2)cc1 (centres unmarked) [TCMDC-133961] | 27.45%
44 | Clc1ccc(CNC2CCN(CC3CCCCC3)CC2)cc1 [TCMDC-141658] | -44.47%
45 | CN(C)c1ccc(N2C(N)=NC(N)=NC23CCCC3)cc1 [TCMDC-123607] | 9.069%
46 | CN(C)C1CCN(Cc2ccc(N3CCN(Cc4cccc5[nH]ccc45)CC3)nc2)CC1 [TCMDC-125091] | 12.57%

Row | SMILES | % Inhibition
47 | Cc1cc(OCc2ccccc2)c(OCc2ccccc2)cc1C(O)CN(C)Cc1ccccc1 (stereo not drawn) [TCMDC-131246] | 18.13%
48 | c1ccc(C(OCCC2CCN(Cc3cccnc3)CC2)c2ccccc2)cc1 [TCMDC-136045] | 0.3767%
49 | O=C(C=Cc1ccc(Cl)c(Cl)c1)NCCCCCN1CCCC(CCCNC(=O)/C=C/c2ccccc2)C1 (stereo not drawn) [TCMDC-139577] | 89.65%
50 | O=C(Nc1ccc(Cl)cc1)Nc1cccc(-c2cccc(-c3nc4ccccc4[nH]3)c2)c1 [TCMDC-133178] | -4.164%
51 | CS(=O)(=O)NCCCNCc1cccc(-c2cccc(-c3nc4cc(C(F)(F)F)ccc4[nH]3)c2)c1.O=C(O)C(F)(F)F [TCMDC-133086] | -10.1%
52 | CCC1(C)N=C(N)N=C(N)N1c1ccc(Cl)cc1 (centres unmarked) [TCMDC-132039] | 4.957%
53 | CCOC(=O)c1ccc(N(CCCN(CCCN(c2ccc(C(=O)OCC)cc2)S(=O)(=O)c2ccc(C)cc2)CCc2ccc(O)cc2)S(=O)(=O)c2ccc(C)cc2)cc1 [TCMDC-137351] | 57.74%
54 | Cc1ccc2[nH]c3c(c2c1)CC(C(=O)NCCC(C)C)NC31CCN(Cc2ccccc2)CC1 (centres unmarked) [TCMDC-141090] | 28.05%
55 | COc1ccc(Oc2ccc(Nc3ccnc4ccc(C(F)(F)F)cc34)cc2)cc1OC [TCMDC-138310] | -11.17%
56 | O=C(Nc1cccc(F)c1)N[C@H]1CCN(CCCCCNC(=O)C2CC2c2ccc(Cl)c(Cl)c2)C1 (some centres unmarked) [TCMDC-136261] | -0.7596%
57 | COc1cc(Cc2cnc(N)nc2N)ccc1OCc1ccc(-c2ccccc2C#N)cc1 [TCMDC-138638] | -1.728%
58 | Cc1sc(NC(=O)c2ccc([N+](=O)[O-])cc2Cl)c(C(N)=O)c1C [TCMDC-125749] | -6.756%
59 | CCC[C@@H]([C@@H](CC(C)C)C(=O)N[C@@H](CCCNc1nccc(C(F)(F)F)n1)C(=O)Nc1nccs1)N(O)C=O [TCMDC-137458] | 53.7%
60 | Cc1c(CNCCCNc2cc(=O)c3ccccc3[nH]2)sc(C(F)F)c1Br [TCMDC-141322] | -67.17%
61 | CC(C)N1CCC(N(Cc2ccc(-c3ccc(Cl)cc3)cc2)C(=O)Cn2c(CCc3cccc(F)c3F)cc(=O)c3ccccc32)CC1 [TCMDC-141363] | 102.7%
62 | COc1ccc2ncc(Cl)c(CCN3CCC(NCc4ccc5c(n4)NC(=O)CO5)CC3)c2c1 [TCMDC-141808] | -9.673%
63 | CCS[C@@H]1O[C@H](COC(=O)c2ccccc2)[C@H](OC(=O)c2ccccc2)[C@H](OC(=O)c2ccccc2)[C@H]1OC(=O)c1ccccc1 [TCMDC-137162] | 42.17%
64 | Nc1cc(C(F)(F)F)ccc1Cl [TCMDC-123950] | 13.58%
65 | CC1(C)C(=O)Nc2ccccc2N1C(=O)CN1CCN(c2ccccc2O)CC1 [TCMDC-124856] | -25.41%
66 | CCCCCCOc1ccccc1C(=O)NCCOc1ccc(Cl)cc1 [TCMDC-124012] | -9.249%
67 | O=C(Nc1ccccc1)c1nn(CCCN2CCC(N3CCCC3)CC2)cc1-c1ccc(Cl)c(Cl)c1 [TCMDC-141727] | 76.09%
68 | Nc1c(Cl)cc(C(O)CNCCCCCCOCCC=C2CCOCC2)cc1Cl (centres unmarked) [TCMDC-132097] | 35.85%
